CHX counter = affects cycloheximide protein synthesis inhibition readout, counter-screen. AID 2314. max response, %. cell reporter, cycloheximide protein synthesis inhibition counterscreen. 300,000 tested, 12% active; in the data active = max response mostly above about 13%, no sharp cut-off; inactive = mostly below about 14%; also: read at 38.3 µM for the half of the compounds with a filed dose; 0% is about no effect
Giardia FBPA inh = inhibitors of Giardia lamblia fructose-1,6-bisphosphate aldolase; Potency, µM (doses to about 59.6 µM), without a hit: at the top dose activity, negative = inhibition, hits mostly inhibitors; A8B2U2; 290,000 tested, 0.71% active; purified Giardia FBPA; AID 2451; also: potency is read from the fitted curve at half-maximal effect; % is scaled to controls: 0 for no effect and ±100 for the full control effect; nearly all actives have a fitted effect of over 55% in size
Target sequence (A8B2U2 whole entry, looked up): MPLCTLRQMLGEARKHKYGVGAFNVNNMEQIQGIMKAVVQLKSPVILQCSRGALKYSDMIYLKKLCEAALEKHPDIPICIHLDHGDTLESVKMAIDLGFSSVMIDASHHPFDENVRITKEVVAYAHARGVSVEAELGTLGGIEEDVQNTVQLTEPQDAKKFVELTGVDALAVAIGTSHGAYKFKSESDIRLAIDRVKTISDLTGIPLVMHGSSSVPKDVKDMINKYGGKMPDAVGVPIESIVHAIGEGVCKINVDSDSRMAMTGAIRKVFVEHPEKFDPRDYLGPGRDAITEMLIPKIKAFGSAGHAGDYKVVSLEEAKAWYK
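Giardia FBPA (40 nM reagent) was preincubated 10 min at RT with compound (up to 57.5 uM final), then substrate plus GAPDH/TPI/NAD/arsenate coupling system with diaphorase/resazurin was added; resorufin fluorescence (525/598 nm) was read after 20 min.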
Shiga toxin inh = Shiga toxin inhibition. Vero cells, Shiga toxin protein synthesis inhibition reporter. inhibition, % at 38.7 µM. 290,000 tested, 9.2% active; in the data active = inhibition mostly above about 28%, no sharp cut-off; inactive = mostly below about 43%; also: 0% is about no effect
LmPK inhibitor = LmPK (Leishmania mexicana) enzyme inhibition; purified LmPK, Kinase-Glo ATP luminescence, 1 h; Potency, µM (titrated, usually from 57.5 µM), inactives show at the top dose activity change, negative = inhibition, usual class: inhibitors; Q27686; 290,000 tested, 0.37% active; also: potency is read from the fitted curve at half-maximal effect; % is scaled to controls: 0 for no effect and ±100 for the full control effect
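Pyruvate kinase activity monitored as ATP production (luciferase luminescence). Conditions: 0.1 nM enzyme, 0.5 mM PEP, 0.1 mM ADP, 1 h, RT; normalized against uninhibited and no-enzyme wells.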
Sm TGR inh = S. mansoni TGR enzyme inhibition | purified TGR, DTNB reduction, TNB absorbance 405 nm | Potency, µM (top dose mostly 114 µM), for the others: at the top dose activity change, negative = inhibition, actives largely listed as inhibitors | 360,000 tested, 3% active | AID 485364 | Q962Y6; also: potency is read from the fitted curve at half-maximal effect; % is scaled to controls: 0 for no effect and ±100 for the full control effect; nearly all actives have a fitted effect of over 60% in size
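Kinetic colorimetric format: TGR-catalysed, NADPH-driven DTNB reduction monitored via TNB absorbance. Enzyme dispensed at 20 nM; compound exposure 15 min at room temperature before reaction start.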
TbPYK inhibitor = blocks Trypanosoma brucei pyruvate kinase | Q57TT1 | Potency, µM (doses to about 76.8 µM), without a hit: top-dose activity, negative = inhibition, most hits filed as inhibitors | TbPYK enzyme, Kinase-Glo Plus ATP luminescence, 45 min | 410,000 tested, 0.12% active; also: potency is read from the fitted curve at half-maximal effect; % is scaled to controls: 0 for no effect and ±100 for the full control effect; nearly all actives have a fitted effect of over 50% in size
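Glycolytic pyruvate kinase of T. brucei was incubated with substrate, test compound and 130 uM ADP for 45 minutes at room temperature. Luminescent Kinase-Glo Plus signal was measured after 10 minutes.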
The depositor's hits bear a star; ? = inconclusive; / = no result given. The full list was thinned out, with hits kept by preference. Unless noted, calls follow the shape of the dose curve; as a rule, active = well fitted curve in the direction sought with a large enough effect; inconclusive = small, poorly fitted or top-dose-only effect, or another doubt; inactive = no such curve, though single readings can be large; an effect the other way counts as inactive or inconclusive.

SMILES	CHX counter	Giardia FBPA inh	Shiga toxin inh	LmPK inhibitor	Sm TGR inh	TbPYK inhibitor
CCOC(=O)C1=C(C)N=c2s/c(=C/c3ccco3)c(=O)n2C1c1cccc(OC)c1 (configuration not stated)	21*	-19%	33	6%	-36%	-11%
Cc1c(/C=N/Nc2ccc(C(=O)O)cc2)c2ccccc2n1C	42*	-9%	14	-3%	-31%	-4%
CCCc1ccc(OC(=O)c2sc3ncn(Cc4cccc(F)c4)c(=O)c3c2C)cc1	/	/	/	/	-1%	0%
COc1ccc(/C=C/C(=O)c2ccc[nH]2)c(OC)c1OC	26*	2%	100*	1%	-19%	7%
Cc1nc2c(OCCC3CCCCC3)cccn2c1N(C)C(=O)CCC1CCCC1	/	/	/	/	/	-3%
c1ccc(OCc2nc(-c3cccs3)no2)cc1	45*	0%	76*	1%	-23%	2%
O=C(CNCc1ccc(Cl)cc1)N1CCc2ccccc2C1	8	?	25	-7%	-21%	4%
CCCC(=O)Nc1cccc(-c2nc3cc(C)c(C)cc3o2)c1C	/	/	/	/	0%	-1%
COc1ccc(CCNC(=O)c2ccc3c(c2)N(Cc2cccc(Cl)c2)C(=O)c2ccccc2S3=O)cc1OC (configuration not stated)	/	/	/	/	18%	0%
CSc1ccccc1NC(=O)Nc1cccc(Cl)c1	41*	8%	84*	-6%	-23%	-7%
CCOC(=O)N1CCN(C(=O)CN(c2ccc(C)cc2C)S(=O)(=O)c2ccccc2)CC1	/	/	/	/	6%	0%
COc1cccc(C(=O)NCc2cn3ccsc3n2)c1	16*	-1%	9	-2%	-12%	-5%
CCOc1cc(/C=N/NC(=O)C(=O)NC2CC2)cc(Br)c1O	-4	0%	13	0%	-2%	-7%
O=C(O)c1ccc(-c2ccc(Cl)cc2Cl)o1	-4	?	-5	0%	-19%	2%
Cc1ccc(S(=O)(=O)CCC(=O)NCc2ccco2)cc1	0	1%	-18	6%	40µM*	3%
CCNC(=S)N/N=C/c1cn(Cc2ccc(F)cc2)c2ccccc12	0	1%	-13	4%	7%	1%
COc1cccc2sc3ccc(C#Cc4ccc(N)cc4)cc3c(=O)c12	41*	-2%	57*	-4%	-11%	3%
NC(=O)c1ccccc1NC(=O)/C=C/c1c(Cl)cccc1Cl	27*	/	143*	4%	8%	7%
COc1cc(/C=C2\C(=O)ON=C2c2ccc(Cl)cc2)ccc1O	/	/	/	/	/	-26%
CC(C)(C)OC(=O)N1CCC(c2c(C(=O)N3CCN(C(=O)c4ccco4)CC3)cnn2-c2ccc(Cl)cc2)CC1	/	/	/	/	2%	-10%
Cc1ccc(C)c(N2CCN(CCCNC(=O)c3cnn(-c4ccc(F)cc4)c3C3CCN(C(=O)OC(C)(C)C)CC3)CC2)c1	/	/	/	/	5%	2%
CN1CCc2nc(NC(=O)c3cccc(OC(F)F)c3)sc2C1	27*	-8%	23	6%	-9%	1%
Cc1nc(Cl)sc1C(=O)Nc1ccc(F)cc1	/	/	/	/	/	0%
O=C(Nc1cccc(O)c1)c1cnn2cccnc12	40*	3%	101*	-7%	6%	-4%
COc1cc(NC(=S)NC(=O)CCc2ccccc2)cc(OC)c1	10	/	14	-3%	?	7%
SMILES	CHX counter	Giardia FBPA inh	Shiga toxin inh	LmPK inhibitor	Sm TGR inh	TbPYK inhibitor
CC(=O)N(C(C)=O)S(=O)(=O)c1ccc(N=NN2CCCCC2)cc1	-1	9%	10	-8%	-11%	4%
CC1(C(=O)Nc2cnc3ccccc3c2)CCN1C(=O)CCc1ccccc1 (configuration not stated)	/	/	/	/	/	1%
CCOC(=O)c1cnc(SCc2cccc(C)c2)nc1N	53*	0%	54*	4%	6%	-13%
COc1cccc(-n2cc(C(=O)Nc3cc(C)c(Cl)cc3OC)c3ccccc3c2=O)c1	/	/	/	/	-4%	-1%
O=C(COc1ccccc1Cl)Nc1ccc(N2CCCC2)cc1	25*	/	53*	-5%	-25%	-4%
Cc1ccc(NC(=O)CSCC(=O)N(C)CC(=O)Nc2ccccc2C(F)(F)F)cc1	/	/	/	/	2%	-15%
COc1ccccc1CN=c1c([N+](=O)[O-])nn(-c2ccc3c(c2)OCCO3)n1O	62*	-10%	31*	2%	40µM*	-2%

Screening results (PubChem BioAssay)
